Results published in the supplement of paper PMC13380429.
Values without a mark were called inactive.

System: Vero E6 infected with SARS-CoV-2
Assay: inhibition of SARS-CoV-2 cytopathic effect; higher = more antiviral protection, active = above 15
Conditions: 48 h

SMILES	inhibition of SARS-CoV-2 cytopathic effect (1 nM) [%]	inhibition of SARS-CoV-2 cytopathic effect (8.33 nM) [%]	inhibition of SARS-CoV-2 cytopathic effect (100 nM) [%]	inhibition of SARS-CoV-2 cytopathic effect (833.33 nM) [%]	inhibition of SARS-CoV-2 cytopathic effect (10000 nM)
CS(=O)(=O)c1ccc(-c2cn3ccccc3n2)cc1 [zolimidine]	-3.68	0.55	3.07	-5.22	-2.8%
OC[C@H]1O[C@H](O[C@H]2[C@H](O)[C@@H](O)[C@H](O)O[C@@H]2CO)[C@H](O)[C@@H](O)[C@@H]1O [D-(+)-maltose]	-1.05	-1.49	-0.09	-1.17	-3.27%
CC(=O)c1c(C)c2cnc(Nc3ccc(N4CCNCC4)cn3)nc2n(C2CCCC2)c1=O [palbociclib]	2.16	0.47	-4.3	-0.35	5.01%
CNC(=O)[C@H]1O[C@@H](n2cnc3c(NCc4cccc(I)c4)ncnc32)[C@H](O)[C@@H]1O	0.17	0.13	-0.04	0.25	-2.76%
CC[N+](CC)(CC)CCOc1cccc(OCC[N+](CC)(CC)CC)c1OCC[N+](CC)(CC)CC [gallamine-triethiodide]	0.22	3.57	3.37	2.88	-1.08%
COC(=O)N[C@@H](C)CNc1nccc(-c2cn(C(C)C)nc2-c2cc(Cl)cc(NS(C)(=O)=O)c2F)n1 [Encorafenib (LGX818)]	0.31	0.31	2.88	6.46	-1.13%
Nc1nc2c(ncn2[C@@H]2O[C@H](CO)[C@@H](O)[C@H]2O)c(=O)[nH]1 [guanosine]	-3.19	-0.4	-0.7	-1.53	0.09%
CCc1cn([C@H]2C[C@H](O)[C@@H](CO)O2)c(=O)[nH]c1=O [edoxudine]	2.72	2.12	0.77	1.82	-0.51%
O=C(NCC1CCCCN1)c1cc(OCC(F)(F)F)ccc1OCC(F)(F)F (stereo not given) [flecainide]	-1.39	1.45	-0.28	3.98	-3.89%
CCOC(CN1CCN(CC(C)C(=O)c2ccccc2)CC1)c1ccccc1 (stereo not given) [eprazinone]	-5.33	-3.53	-2.2	1.64	0.89%
CCOC(=O)C1=C(C)NC(C)=C(C(=O)OCC)C1c1ccccc1/C=C/C(=O)OC(C)(C)C [lacidipine]	2.1	-0.72	0.07	3.01	3.85%
CCC(=O)O[C@@H]1CC(=O)O[C@H](C)C/C=C/C=C/[C@H](OC(C)=O)[C@H](C)C[C@H](CC=O)[C@H](O[C@@H]2O[C@H](C)[C@@H](O[C@H]3C[C@@](C)(OC(C)=O)[C@@H](OC(=O)CC)[C@H](C)O3)[C@H](N(C)C)[C@H]2O)[C@H]1OC [miocamycin]	2.92	1.39	1.33	3.25	-2.09%
Fc1cc(F)c2c(c1)[C@H]1C=CC[C@H]1C(c1cccnc1)N2 (stereo not given in full) [Golgicide A]	-0.89	0.7	-0.27	-0.71	-3.16%
Cc1cnc(C(=O)NCCc2ccc(S(=O)(=O)NC(=O)NC3CCCCC3)cc2)cn1 [glipizide]	-3.14	-1.53	-0.68	-1.78	0.54%
CC[C@@H](c1ccc(F)c(F)c1)n1c(C(=O)OC)c(-c2ccno2)[nH]c1=S	1.31	2.77	1.18	1.19	-0.12%
Cc1ccc2c(c1)=C(c1ccccc1)C(C1=NN(C(=O)CCC(=O)O)C(c3ccc(Br)cc3)C1)C(=O)N=2 (stereo not given)	-0.42	-0.1	2.84	3.61	0.79%
O=C1CCC2CCC(=O)N12 [rolziracetam]	0.67	1.21	1.49	-1.36	-2.89%
Cc1ccc(OC[C@@H](O)[C@H](C)NC(C)C)c2c1CCC2 (racemic)	-1.05	-1.6	-1.43	-0.36	-1.51%
CC(=O)[C@@]1(O)CC[C@H]2[C@@H]3C[C@H](C)C4=CC(=O)C=C[C@]4(C)[C@@]3(F)[C@@H](O)C[C@@]21C [fluorometholone]	0.01	0.61	0.19	-0.97	1.57%

SMILES	inhibition of SARS-CoV-2 cytopathic effect (1 nM) [%]	inhibition of SARS-CoV-2 cytopathic effect (8.33 nM) [%]	inhibition of SARS-CoV-2 cytopathic effect (100 nM) [%]	inhibition of SARS-CoV-2 cytopathic effect (833.33 nM) [%]	inhibition of SARS-CoV-2 cytopathic effect (10000 nM)
COc1cc(NC(=O)c2ccc(-c3ccc(Cl)cc3)o2)cc(OC)c1	1.92	0.3	0.76	0.19	0.71%
C=C1C(=O)O[C@@H]2/C=C(\C)CC/C=C(\C)CC[C@@H]12 [costunolide]	-0.97	-0.24	-0.99	2.87	19.3% (active)
CN1[C@@H]2C[C@@H](OC(=O)[C@H](CO)c3ccccc3)C[C@H]1[C@@H]1O[C@@H]12	1.79	1.73	1.2	1.41	0.06%
C1CCC2(CC1)CCNCC2 [4,4-pentamethylenepiperidine]	0.06	0.78	-1	1.32	0.37%
Cc1cc(C)nc(SCC(=O)Nc2ncc(Cc3cccc4ccccc34)s2)n1	0.9	-1.68	1.78	0.63	2.48%
O=C(N[C@H](CO)[C@H](O)c1ccc([N+](=O)[O-])cc1)C(Cl)Cl [chloramphenicol]	0.28	-0.6	-1.23	0.21	-3.04%
O=c1[nH]c2ccccc2n1CCCN1CCC(n2c(=O)[nH]c3cc(Cl)ccc32)CC1 [domperidone]	0.36	-0.12	1.41	2.23	-3.31%
NC(=O)C[S+]([O-])C(c1ccccc1)c1ccccc1 (stereo not given)	-2.5	-3.65	-0.185	-1.01	-3.77%
CCOC(=O)[C@H](C)C[C@@H](Cc1ccc(-c2ccccc2)cc1)NC(=O)CCC(=O)O [sacubitril]	-3.45	-0.1	-1.3	-3.34	2.18%
CCCc1cc(C(N)=S)ccn1 [protionamide]	-1.61	2.36	1.7	3.81	-1.88%
CCc1cc2cc(OC)c(OC)cc2c(Cc2ccccc2)n1 [moxaverine]	3.28	0.47	0.44	0.83	4.26%
O=C(O)c1cccnc1 [niacin]	1.07	0.1	0.52	0.71	4.53%
Cc1cc(Nc2ncnc3ccc(NC4=NC(C)(C)CO4)cc23)ccc1Oc1ccn2ncnc2c1 [tucatinib]	-2.37	0.54	-5.16	-3.64	-12.7%
COc1c(N2CCNC(C)C2)c(F)cc2c(=O)c(C(=O)O)cn(C3CC3)c12 (stereo not given) [gatifloxacin]	-0.1	1.9	0.16	0.37	-2.52%
C=CC[C@@H]1/C=C(\C)C[C@H](C)C[C@H](OC)[C@H]2O[C@@](O)(C(=O)C(=O)N3CCCC[C@H]3C(=O)O[C@H](/C(C)=C/[C@@H]3CC[C@@H](O)[C@H](OC)C3)[C@H](C)[C@@H](O)CC1=O)[C@H](C)C[C@@H]2OC [tacrolimus]	0.97	1.42	2.56	1.67	1.14%
NC(=O)N1c2ccccc2C=Cc2ccccc21 [carbamazepine]	-2.53	-2.53	-0.42	-3.09	-3.17%
COc1ccc(CC2NCCc3cc(OC)c(OC)cc32)cc1OC (stereo not given) [tetrahydropapaverine]	1.62	0.89	-0.93	-3.46	-3.09%
CN1CCN(c2ccc3[nH]c(-c4ccc5[nH]c(-c6ccc(O)cc6)nc5c4)nc3c2)CC1 [pibenzimol]	-0.58	-1.08	1.05	2.62	4.07%
